Screens as filed in PubChem.
Pf Dd2 growth – Plasmodium falciparum Dd2 growth inhibition; hit rate 4.3% among 120,000; P. falciparum Dd2 growth, SYBR Green, 72 h; AID 1347417; Potency, µM (doses to about 28.9 µM), inactives show at the top dose activity, negative = inhibition, usual class: inhibitors; active = well fitted inhibition curve with a large enough effect;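 also: plate controls were DMSO vehicle for no effect and reference drug for full effect; nearly all actives have a fitted effect of over 65% in size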
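Readout: SYBR Green fluorescence, 485 nm excitation, 535 nm emission, after ~16 h lysis at 37C. Before that, Dd2-infected red cells (2.5% hematocrit) grew 72 h with compound, 29 uM top final concentration.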
* hit, by the source's call; i = inactive; ! = a repeat was not active; [ ] = dose if it differs, or a comment. The sample as a whole holds a higher share of hits than the screen did. Potency is read from the fitted curve at half-maximal effect.

SMILES | Pf Dd2 growth
COCCNC(=O)c1ccc(OC2CCN(C(C)CCSC)CC2)c(Cl)c1 (stereo not drawn) | 11.2µM*
COC(=O)c1ccc2nc(C[C@@H]3C[C@@H](C(C)C)[C@H](CNS(=O)(=O)c4ccccc4)C=C3C)[nH]c2c1 | 10µM*
CN1C[C@H](C(=O)Nc2nccs2)C[C@H]1c1cccc(C(F)(F)F)c1 | 2.82µM*
C=CCc1ccccc1OCCN(C)Cc1nc(C)ccc1O | 8.91µM*
CCn1ccc(C(=O)N2CCCCCCNC(=O)[C@@H]3C[C@@H](c4nc(-c5cccnc5)no4)C[C@@H]32)n1 | i
Cc1ccc(NC(=O)c2ccc(N(Cc3ccccc3)S(C)(=O)=O)cc2)cc1 | 6.31µM*
O=C(Cc1cccs1)N1CCC(c2noc(-c3ccncc3)n2)C1 (stereo not drawn) | 79.2%[5.79 µM]
CCN(CC)S(=O)(=O)c1ccc(C(=O)NCCSc2c(-c3ccc(F)cc3)[nH]c3ccccc23)cc1 | 6.31µM*
CN1CCC2(Cc3ccccc3CN(C(=O)CCC(=O)O)C2)C1 (stereo not drawn) | -6.9%
Cc1ccc(C)c(S(=O)(=O)c2nnn3c2nc(N2CCN(C)CC2)c2sccc23)c1 | 8.91µM*
COc1ccc(NC(=O)c2ccc(CN3C(=O)CCn4nc(C)cc43)cc2)c(OC)c1 | 16.0%
Cc1cn2nnc(C(=O)NCc3ccco3)c2c(=O)[nH]1 | 17.8%
COc1ccc(-c2cc(C(F)(F)F)c(C#N)c(SCC(=O)Nc3ccc(F)cc3)n2)cc1 | i
O=C(C1CC1)N1CCn2c(nnc2-c2ccccc2)C1 | -14.9%[44.1 µM]
Cc1cccc(C)c1NC(=O)C1CCN(S(=O)(=O)c2cccc3nsnc23)CC1 | 16.1%
O=C(Cn1cc2c(n1)CCCC2)Nc1cc(C(F)(F)F)ccc1Cl | 7.08µM*
O=C(NCc1ccc2c(c1)OCO2)c1nc(-c2ccc(Cl)cc2Cl)c2ccccn12 | i
CCOc1ccc(-c2nc3c(c(SCC(=O)N4CCCCC4)n2)Cc2ccccc2O3)cc1 | 32.5%
CCN(C(=O)CSc1nc2ccccc2[nH]1)c1ccccc1 | 41.0%[5.79 µM]
CCOc1ccccc1CNC(=O)C(CC)n1nc(C)c2c(C)n(-c3ccccc3)nc2c1=O (stereo not drawn) | -25.8%
NS(=O)(=O)c1ccc(NC(=O)c2csnn2)cc1 | 32.7%[0.594 µM]
Cc1cc(C)cc(NC(=O)c2ccc3c(c2)N(C)C2CCCCCN2C3=O)c1 (stereo not drawn) | i
COc1ccc(CNC(=O)COCc2cc(-c3cccs3)on2)cc1 | 17.6%
O=C(Cn1cc(S(=O)(=O)c2ccccc2)c(=O)c2cc(Cl)ccc21)Nc1ccc2c(c1)OCO2 | 8.91µM*
COc1ccc(NC(=O)Cn2cc(S(=O)(=O)N3CCC(C)CC3)c3ccccc3c2=O)cc1Cl | -17.4%
SMILES | Pf Dd2 growth
COc1cc2cc(CN3CCC[C@@H]3CO)c(-c3cccc(Cl)c3)nc2cc1OC | 12.6µM*
COc1ccc(N2CCN(C(=O)CCc3nnc4n(C)c(=O)c5sccc5n34)CC2)cc1 | 13.0%
COc1cccc(NC(=O)N[C@H]2CCN(C(=O)C=C(C)C)[C@@H]2C(=O)N[C@H](Cc2ccccc2)C(N)=O)c1 | -4.6%
COc1ccc(-c2noc(CSc3nnc(-c4ccncc4)n3-c3ccccc3)n2)cc1 | -7.4%
CCOC(=O)N1CCN(C(=O)c2ccc3c(c2)N(Cc2cccc(Cl)c2)C(=O)c2ccccc2S3=O)CC1 (stereo not drawn) | -10.8%
COc1cccc(CCC(=O)N2CCC(Cc3nc(-c4ccccc4)no3)CC2)c1 | 29.0%
COc1ccc(-c2cn3cc(C(=O)NCCO)nc3c(=O)n2CC2CC2)c(F)c1 | -29.6%
COc1cccc(CNC(=O)CN2C(=O)C(c3ccccc3)=NC2(C)C)c1OC | 1.5%
CCc1cccc(NC(=O)CCS(=O)(=O)c2cc(Br)cc3c2N(C(C)=O)CC3)c1 | -9.9%
Cc1ccccc1-c1nn(-c2ccc(F)cc2F)cc1CN1CCC(O)CC1 | 11.2µM*
O=c1n(-c2ccc(F)cc2F)nc2n1CCN(Cc1cccc3ccccc13)C2 | i
CCCCN(C)CCCNC(=O)Cn1ncc2c3ccccc3n(Cc3cc(C)ccc3C)c2c1=O | 0.447µM*
Cc1ccc(N2CC(C)Cn3c2nc2c3c(=O)n(Cc3cccc(Cl)c3)c(=O)n2C)cc1 (stereo not drawn) | -2.1%
CCCCN(C)CCNC(=O)Cn1ncc2c([nH]c3ccccc32)c1=O | -3.9%
C#CCNC(=O)C[C@@H]1c2nc(NC(=O)c3ccc(F)cc3)sc2C[C@@H]2[C@](C)(CO)[C@H](O)CC[C@]21C | -12.9%
C#CCN(C)C(=O)C[C@@H]1c2nc(NC(=O)COC)sc2C[C@@H]2[C@](C)(CO)[C@H](O)CC[C@]21C | 0.9%
CCN1c2cc(C(=O)Nc3cccc(C)c3)ccc2C(=O)N2CCCCCC21 (stereo not drawn) | -15.0%
CC1=NOC2(CCN(Cc3ccc(C)cc3)CC2)C1 | i
O=C(c1cc(F)ccc1Cl)N1CCC(n2cc(-c3nc(-c4ccccc4)no3)nn2)C1 (stereo not drawn) | -13.0%
O=C(COCc1cc(-c2cccs2)on1)Nc1cccc(O)c1 | i
Cc1cc(Cl)ccc1NC(=O)CS(=O)(=O)c1cccc2nsnc12 | -0.3%
CCN1CCN(c2ncc(C(C)(C)C(=O)O)c(N3CCOCC3)n2)CC1 | -2.6%
CC(=O)c1ccc(N2CCN(C(=O)CCCCn3c(=O)[nH]c4ccccc4c3=O)CC2)cc1 | 5.62µM*
COc1ccc(NC(=O)COc2ccc(-c3nnc4n3CCCC4)cc2)cc1OC | 8.91µM*
O=C(NCCc1nc2ccccc2n1Cc1ccc(Cl)cc1)c1ccccc1 | 8.7%
SMILES | Pf Dd2 growth
CS(=O)(=O)N1CCC(OC2CCN(C(=O)Nc3ccccc3C(F)(F)F)CC2)CC1 | -13.5%
O=C(C1CCOCC1)N1CCCC2(CN[S+](=O)([O-])c3cccnc3O2)C1 (stereo not drawn) | 12.5%
Cc1ccccc1Nc1c(-c2c[nH]c3ccccc23)nc2ccc(Cl)cn12 | i
O=C(NCc1ccccn1)c1nn(-c2ccccc2F)nc1CO | i
O=C(Cn1c2ncccc2c(=O)n1-c1ccccc1)Nc1ccc(F)c(F)c1 | -15.5%
CCCn1nccc1C(=O)N1CCCC(CCc2cccc(C(F)(F)F)c2)C1 (stereo not drawn) | i
CCN1CCN(CCNC(=O)CCC[C@H]2NC[C@@H]3C[C@H]2CN(Cc2ccccc2)C3)CC1 | -23.2%
Cc1ncccc1OC1(C(=O)NCc2nnc3n2CCC3)CCNCC1 | -3.4%
CCc1cc(C(=O)Nc2cnn(Cc3ccccc3C)c2)no1 | 0.2%
CCOC(=O)c1cc(-c2ccccc2)n(-c2cccc(C(=O)Nc3cccc(C)c3)c2)c1C | 11.2µM*
CCc1ccc(-n2c(=O)c3c(C)c(C(=O)N(C)C)sc3n(Cc3cccc(C)c3)c2=O)cc1 | 31.1%
Cc1ccc(OCC(=O)OCc2cc(=O)n3nc(-c4cccs4)sc3n2)cc1 | -10.5%
Cc1ccc(S(=O)(=O)c2cn(Cc3ccc(F)cc3)c3cc(F)c(F)cc3c2=O)cc1 | 13.4%
COc1ccc(C(=O)N2CCC3(C2)C(=O)N(CCc2ccccc2)c2ccccc23)cc1 (stereo not drawn) | 8.91µM*!
c1cc2nc(C3CCCCN3)[nH]c2cn1 (stereo not drawn) | -15.4%[44.1 µM]
C1CC2(CCN1)CC(OCC1CC1)CCO2 (stereo not drawn) | 24.6%
Cc1ccc(NC(=O)Cn2cccc2-c2nc(-c3ccccc3)no2)c(Cl)c1 | 4.8%
